In PubChem BioAssay (EPA / NIEHS):
Values joined by “and” are separate entries in the source; they are usually repeats but may differ in a detail not shown here. Identical values can stand only once. Inconclusive results are not listed. Some compounds were tested as several samples or in several runs, with calls that do not always agree. Active and inactive are the calls of the source. How the source made its calls: active means hit-call score of the fitted dose curve at least 0.9, where 1 is the maximum; inconclusive means response in the unintended direction; inactive means score below 0.9.

experiment: TOX21_p53_BLA_p4_viability: Viability Assessment in the Tox21 HCT-116 p53 Agonism Beta-lactamase Assay, Phase 4 (AID 2283597);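 further: hits lower the luminescence signal meaning cytotoxicity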
Source text: TOX21_p53_BLA_p4 is a cell-based, single-readout assay that uses HCT116, a human intestinal cell line, […] in a 1536-well plate.TOX21_p53_BLA_p4_viability is an assay readout measuring cellular ATP content and detected with CellTiter-Glo Luciferase-coupled ATP quantitation.TOX21_p53_BLA_p4_viability used a type of viability reporter where loss-of-signal activity can be used to understand changes in the cell viability. Furthermore, this assay endpoint can be referred to as a secondary readout, because this assay has produced multiple assay endpoints where this one serves a viability function. To generalize the intended target to other relatable targets, this assay endpoint is annotated to the cell cycle intended target family, where the subfamily is cytotoxicity.
Thawing Method: Place 14 mL of pre-warmed thaw medium into a 15 mL of conical tub. Remove the vial of cells to be thawed from liquid nitrogen and thaw rapidly by placing at 37C in a water bath with gentle agitation for 1-2 minutes. Decontaminate the vial by wiping with 70% ethanol before opening in a biological safety cabinet. Transfer the vial contents drop-wise into 14 mL of thaw medium in a sterile 15-mL conical tub. Centrifuge cells at 900 rpm for 4 minutes and resuspend in thaw medium. Transfer contents to the T75 tissue culture flask containing Thaw Medium and place flask in a humidified 37C/5% CO2 incubator. Switch to growth medium at first passage.Propagation Method: Aspirate medium, rinse once in DPBS, add 0.25% Trypsin/EDTA and swirl to coat the cell evenly. Add an equal volume of Growth Medium to inactivate Trypsin after 2-3 minutes incubation at 37C. Centrifuge cells at 900 rpm for 4 minutes and resuspend in growth medium. Cell should be passage or fed at least twice a week.Assay Protocol: Harvest cells from culture in growth medium and resuspend in assay medium. 2.2 Dispense 4000 cells/5 uL/well into 1536-well black/clear bottom plates using a Multidrop dispenser. After the cells were incubated at 37C for 5 hours, 23 nL of compounds dissolved in DMSO were transferred to the assay plate by a PinTool resulting in a 217-fold dilution. Incubate the plates for 16 hours at 37C, 5% CO2. Add 1 uL of 6X LiveBLAzer FRET B/G (CCF4-AM) Substrate Mixture to each well using a BioRAPTR dispenser and incubate the plates at room temperature for 2 hours. Measure fluorescence intensity at 460 and 530 nm emission and 405 nm excitation by an Envision detector. Data is expressed as the ratio of 460nm/530nm emissions. Add 4 uL of Cell-titer Glo to each well using BioRAPTR and incubate the plates at room temperature for […]. For cell viability readout that measures cytotoxicity, 4 ul/well of CellTiter-Glo reagent was added into the assay plates using a Flying Reagent Dispenser. After 30 min incubation at room temperature, the luminescence intensity in the plates was measured using a ViewLux plate reader.

Compound	AC50	outcome
O=C1OC2(c3ccccc31)c1cc(I)c(O)c(I)c1Oc1c2cc(I)c(O)c1I	58.1 µM (active)	inactive
C=CC(C)(CCC=C(C)C)OC(C)=O (stereo not given)	–	inactive
C[C@]12CC[C@@H]3c4ccc(O)cc4CC[C@H]3[C@@H]1CC[C@@H]2OC(=O)CCC1CCCC1	–	inactive
Cc1cc(C(C)(C)C)c(O)c(C(C)(C)C)c1	–	inactive
Cc1cc(=O)oc2cc(O)ccc12	–	inactive
CC(=O)CC(C)C	–	inactive
CCOCCOCC	–	inactive
CN(C)CCOC(c1ccccc1)c1ccccc1	–	inactive
CC1=CC(=O)c2ccccc2C1=O	72.7 µM (active)	inactive
Oc1ccc(Cc2ccccc2O)cc1	–	inactive
CC1=NN(c2ccccc2)C(=O)C1	–	inactive
c1ccc(CNc2ncnc3c2ncn3C2CCCCO2)cc1 (stereo not given)	–	inactive
CCCCCCCCCCCCCCCCCC[N+](C)(C)Cc1ccccc1	38.1 µM (active)	–
O=C(CCCN1CCC(O)(c2ccc(Cl)cc2)CC1)c1ccc(F)cc1	–	inactive
CCCCCCCCCCCC(=O)NCCCN(C)C	29 µM (active)	–
O=S(=O)(O)c1ccc2cc(O)ccc2c1	–	inactive
CCCCCCOC(=O)c1ccc(O)cc1	43.2 µM (active) and 64.2 µM (active)	–
O=C1OC(=O)c2cc(-c3ccc4c(c3)C(=O)OC4=O)ccc21	–	inactive
CCCCCCCCCCCC[N+](C)(C)CCCCCCCCCCCC	46.1 µM (active)	–

Compound	AC50	outcome
NCc1cccc(CN)c1	–	inactive
Nc1ccc(O)c(C(=O)O)c1	–	inactive
O=C(c1cc(O)c(O)c(O)c1)c1ccc(O)c(O)c1O	–	inactive
CCCCCC(C)OC(=O)COc1ccc(Cl)c2cccnc12 (stereo not given)	–	inactive
COc1ccccc1NC(=O)c1cc2ccccc2cc1O	–	inactive
CCCCCCCCCCCCOC(=O)c1cc(O)c(O)c(O)c1	46.1 µM (active) and 30.9 µM (active)	–
Cc1ccc(C)c(S(=O)(=O)O)c1	–	inactive
O=C(NO)c1ccccc1	–	inactive
CCCCCCCCCCCCCCCC(=O)OC	–	inactive
Cc1cc(Cc2cc(C)cc(C(C)(C)C)c2O)c(O)c(C(C)(C)C)c1	12 µM (active) and 19.2 µM (active)	–
CNNCc1ccc(C(=O)NC(C)C)cc1	–	inactive
COCN(COC)c1nc(N(COC)COC)nc(N(COC)COC)n1	–	inactive
Cc1ccc(C(=O)c2ccccc2)cc1	–	inactive
Cc1ccccc1C(OCCN(C)C)c1ccccc1 (stereo not given)	–	inactive
CC(C)(C)C1CCCCC1O (stereo not given)	–	inactive
O=C(Nc1ccc(Cl)c(Cl)c1)c1cc(Cl)cc(Cl)c1O	0.671 µM (active)	–
CCCCCCCCCCCCCC[n+]1ccccc1	13.3 µM (active)	–
CCC(=O)C=Cc1ccc(OC)cc1	–	inactive
O=C(Nc1cccc([N+](=O)[O-])c1)c1cc2ccccc2cc1O	16.6 µM (active)	–
